From paper PMC7862700, “An all-to-all approach to the identification of sequence-specific readers for epigenetic DNA modifications on cytosine” come the findings set out here.

Assay in all cases: DAPPL (digital affinity profiling via proximity ligation, sequencing); 10 mM Tris-HCl pH 7.5, 50 mM NaCl, 1 mM DTT, 4% glycerol, room temperature, 30 min; GST-TFs on glutathione beads, 16-mer random dsDNA library, 0.1% formaldehyde crosslink after washing; high values mean tight binding
Conditions in all cases: protein: recombinant; tags: N-terminal GST; dsDNA, one strand shown

One test has as its target T1, FLI1 (Homo sapiens, UniProt Q01543 1-452).
T1 sequence: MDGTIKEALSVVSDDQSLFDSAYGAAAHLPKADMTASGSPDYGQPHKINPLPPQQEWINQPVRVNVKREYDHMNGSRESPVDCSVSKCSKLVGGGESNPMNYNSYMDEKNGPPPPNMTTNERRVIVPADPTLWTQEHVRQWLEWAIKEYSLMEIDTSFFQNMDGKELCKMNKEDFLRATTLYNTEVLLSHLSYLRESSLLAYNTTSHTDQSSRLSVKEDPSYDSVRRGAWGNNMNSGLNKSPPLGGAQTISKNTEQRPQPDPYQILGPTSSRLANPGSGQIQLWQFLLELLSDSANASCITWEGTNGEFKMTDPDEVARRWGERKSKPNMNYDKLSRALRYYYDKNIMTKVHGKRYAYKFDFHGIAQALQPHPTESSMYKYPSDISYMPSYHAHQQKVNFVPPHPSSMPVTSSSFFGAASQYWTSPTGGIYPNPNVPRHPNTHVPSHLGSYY
The method, boiled down: (§1)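 Binding signal is each hexamer's read frequency for a factor divided by its frequency in the tag-only sample. The factors were GST-fused human transcription factors from yeast, captured on glutathione beads, DNA-barcoded and pooled with that sample. Pools were incubated with 200 nmole of a random double-stranded 16-mer DNA library in Tris/NaCl/DTT/glycerol buffer at room temperature for 30 min, then washed, crosslinked with 0.1% formaldehyde, proximity-ligated with BsaI/T4 ligase (1 h, 37 °C), PCR-amplified and sequenced on an Illumina NextSeq500.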

The next test addresses T2, ELK1 (Homo sapiens, UniProt P19419 1-428).
T2 sequence: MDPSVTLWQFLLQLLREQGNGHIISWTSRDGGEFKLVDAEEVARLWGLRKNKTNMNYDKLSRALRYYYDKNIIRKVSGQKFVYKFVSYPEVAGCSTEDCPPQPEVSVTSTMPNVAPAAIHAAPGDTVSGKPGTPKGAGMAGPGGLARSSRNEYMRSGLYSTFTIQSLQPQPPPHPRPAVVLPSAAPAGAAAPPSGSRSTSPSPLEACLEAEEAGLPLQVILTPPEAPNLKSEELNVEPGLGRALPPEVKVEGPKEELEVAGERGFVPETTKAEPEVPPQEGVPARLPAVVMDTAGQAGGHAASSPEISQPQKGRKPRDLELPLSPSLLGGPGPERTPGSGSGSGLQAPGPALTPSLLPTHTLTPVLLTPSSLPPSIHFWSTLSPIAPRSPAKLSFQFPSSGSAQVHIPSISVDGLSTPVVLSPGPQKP
The procedure, abridged: as §1

A further test concerns the target T3, GABPA (Homo sapiens, UniProt Q06546 1-454).
T3 sequence: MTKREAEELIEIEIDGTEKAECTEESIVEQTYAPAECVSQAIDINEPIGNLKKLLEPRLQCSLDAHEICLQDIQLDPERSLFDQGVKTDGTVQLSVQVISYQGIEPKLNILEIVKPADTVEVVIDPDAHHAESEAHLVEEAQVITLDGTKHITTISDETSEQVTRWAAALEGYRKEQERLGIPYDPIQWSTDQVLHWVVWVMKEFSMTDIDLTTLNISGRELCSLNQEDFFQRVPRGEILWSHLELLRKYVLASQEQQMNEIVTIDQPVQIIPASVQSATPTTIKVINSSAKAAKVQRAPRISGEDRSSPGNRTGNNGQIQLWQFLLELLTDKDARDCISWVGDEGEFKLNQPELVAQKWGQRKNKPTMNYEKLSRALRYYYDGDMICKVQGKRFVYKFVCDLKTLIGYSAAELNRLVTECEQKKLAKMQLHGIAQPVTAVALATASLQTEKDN
The method, boiled down: as §1

The target of another test is T4, ERG (Homo sapiens, UniProt P11308 1-479).
T4 sequence: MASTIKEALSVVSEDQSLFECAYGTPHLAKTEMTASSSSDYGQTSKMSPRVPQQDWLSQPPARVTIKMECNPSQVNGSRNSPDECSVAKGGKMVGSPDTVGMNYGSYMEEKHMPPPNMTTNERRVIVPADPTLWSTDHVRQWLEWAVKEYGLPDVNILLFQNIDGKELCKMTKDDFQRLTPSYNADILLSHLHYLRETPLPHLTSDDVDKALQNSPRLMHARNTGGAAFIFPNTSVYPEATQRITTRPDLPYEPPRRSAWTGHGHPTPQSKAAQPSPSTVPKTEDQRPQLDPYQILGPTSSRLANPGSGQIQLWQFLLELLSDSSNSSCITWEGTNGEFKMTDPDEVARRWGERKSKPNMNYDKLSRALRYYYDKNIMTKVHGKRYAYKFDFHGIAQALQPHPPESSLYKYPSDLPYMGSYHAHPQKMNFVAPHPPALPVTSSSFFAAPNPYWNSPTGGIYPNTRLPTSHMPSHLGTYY
The procedure, abridged: as §1

Another test deals with ELF1 (Homo sapiens, UniProt P32519 1-619). The procedure, abridged:
as §1

The next test has as its target T5, EHF (Homo sapiens, UniProt Q9NZC4 1-300).
T5 sequence: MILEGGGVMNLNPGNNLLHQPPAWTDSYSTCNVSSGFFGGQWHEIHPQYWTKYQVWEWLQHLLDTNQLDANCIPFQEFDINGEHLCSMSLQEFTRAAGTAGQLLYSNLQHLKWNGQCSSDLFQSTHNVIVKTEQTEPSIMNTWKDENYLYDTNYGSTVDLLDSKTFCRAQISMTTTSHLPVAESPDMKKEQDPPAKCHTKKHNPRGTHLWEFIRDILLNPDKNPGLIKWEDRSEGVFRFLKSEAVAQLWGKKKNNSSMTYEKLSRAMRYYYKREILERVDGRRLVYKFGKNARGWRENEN
The method, boiled down:
as §1

In the next test the target is SPI1 (Homo sapiens, UniProt P17947 1-270). The method, boiled down:
as §1

In the next test the target is SPIB (Homo sapiens, UniProt Q01892 1-262). The procedure, abridged: as §1
Chain of SPIB (Q01892 whole entry): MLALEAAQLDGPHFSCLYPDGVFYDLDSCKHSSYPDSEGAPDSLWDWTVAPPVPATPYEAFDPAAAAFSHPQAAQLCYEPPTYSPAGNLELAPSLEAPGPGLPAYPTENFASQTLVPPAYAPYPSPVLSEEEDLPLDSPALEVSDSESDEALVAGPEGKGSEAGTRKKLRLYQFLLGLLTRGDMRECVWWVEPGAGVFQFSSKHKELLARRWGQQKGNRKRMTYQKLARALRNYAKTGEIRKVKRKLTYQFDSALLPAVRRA
The next test has as its target T6, ELK3 (Homo sapiens, UniProt P41970 1-407).
T6 sequence: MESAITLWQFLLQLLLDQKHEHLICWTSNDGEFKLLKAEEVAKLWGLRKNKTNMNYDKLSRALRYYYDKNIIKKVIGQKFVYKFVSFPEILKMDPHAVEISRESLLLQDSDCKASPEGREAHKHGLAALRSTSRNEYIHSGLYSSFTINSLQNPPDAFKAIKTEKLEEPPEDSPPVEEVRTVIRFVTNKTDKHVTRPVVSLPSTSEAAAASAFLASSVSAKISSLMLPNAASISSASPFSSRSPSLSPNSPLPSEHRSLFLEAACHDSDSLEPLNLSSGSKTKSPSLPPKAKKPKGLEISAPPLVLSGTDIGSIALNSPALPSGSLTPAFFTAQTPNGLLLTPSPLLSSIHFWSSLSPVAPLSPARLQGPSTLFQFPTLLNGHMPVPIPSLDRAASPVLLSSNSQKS
The method, boiled down:
as §1

Chain of ELF1 (P32519 whole entry): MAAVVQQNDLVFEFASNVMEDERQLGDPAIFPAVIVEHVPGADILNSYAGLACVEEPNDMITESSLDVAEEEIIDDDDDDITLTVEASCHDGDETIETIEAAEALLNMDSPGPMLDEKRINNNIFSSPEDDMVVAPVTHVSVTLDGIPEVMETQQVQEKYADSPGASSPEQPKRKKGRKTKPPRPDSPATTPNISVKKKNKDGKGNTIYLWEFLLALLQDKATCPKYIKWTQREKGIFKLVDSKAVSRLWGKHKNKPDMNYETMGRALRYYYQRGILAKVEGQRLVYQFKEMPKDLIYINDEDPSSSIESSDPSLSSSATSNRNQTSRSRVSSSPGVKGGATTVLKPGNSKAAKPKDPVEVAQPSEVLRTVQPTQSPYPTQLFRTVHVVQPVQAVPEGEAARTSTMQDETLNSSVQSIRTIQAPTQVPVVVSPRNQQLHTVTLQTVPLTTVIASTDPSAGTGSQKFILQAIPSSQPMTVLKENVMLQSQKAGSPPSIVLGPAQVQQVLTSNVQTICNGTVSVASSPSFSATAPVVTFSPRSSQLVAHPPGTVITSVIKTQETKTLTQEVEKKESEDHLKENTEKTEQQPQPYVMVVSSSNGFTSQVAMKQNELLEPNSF

Turning to TAATGG, the binding signal with FLI1 was 1.26 fold enrichment (6-mer frequency, TF over GST control); in the test with ELK1 it was 1.35 fold enrichment (6-mer frequency, TF over GST control); in the test with GABPA, 1.24 fold enrichment (6-mer frequency, TF over GST control); with ERG, 1.22 fold enrichment (6-mer frequency, TF over GST control); with ELF1, 1.32 fold enrichment (6-mer frequency, TF over GST control); with EHF it was 1.25 fold enrichment (6-mer frequency, TF over GST control). The binding signal in the test with SPI1 is 1.28 fold enrichment (6-mer frequency, TF over GST control); with SPIB, 1.37 fold enrichment (6-mer frequency, TF over GST control); in the test with ELK3 it was 1.31 fold enrichment (6-mer frequency, TF over GST control).
